Shown are actives, neighbours in structure and some others; about 8% of the full set was active somewhere.
SW480 rerep = induces DNA re-replication in SW480 colon adenocarcinoma cells | 340,000 compounds, 1.8% hits | Potency, µM (series often up to 46.1 µM), inactives show top-dose re-replication activation, most hits filed as activators | SW480 DNA re-replication, Hoechst DNA content imaging, 48 h; note: % of control where 0% means no effect; nearly all actives have a fitted effect of over 55% in size
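Compounds, transferred as 23 nL by pin tool, were incubated with cells for 48 hr; DNA content per nucleus was then quantified by Hoechst staining and fluorescence plate imaging.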
MCF10A rereplic = DNA re-replication induction in MCF 10a cells. MCF 10A DNA re-replication, Hoechst nuclear intensity, 48 h. Potency, µM (doses to about 46.1 µM), for inactives: top-dose activity, positive = re-replication, hits mostly activators. AID 624296. 350,000 compounds, 2.9% hits; note: % of control where 0% means no effect; nearly all actives have a fitted effect of over 50% in size
KB-3-1 cytotox = kills parental KB-3-1 adenocarcinoma cells; KB-3-1 viability, CellTiter-Glo ATP luminescence, 72 h; Potency, µM (series often up to 46.1 µM), hits mostly cytotoxic; AID 1347075; 400,000 compounds, 1.4% hits; note: % is set by controls: 0 for no effect and ±100 for the full control effect; nearly all actives have a fitted effect of over 60% in size
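Here the drug-naive KB-3-1 line serves as comparator for MDR sub-line selectivity; cells received compound titrations, 72 h at 37 °C, then CellTiter-Glo readout.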
HT1080-NT tox = kills 2HG-producing HT-1080-NT fibrosarcoma cells. HT-1080-NT fibrosarcoma viability, CellTiter-Glo ATP luminescence, 48 h. Potency, µM (doses to about 46.1 µM), for the others: top-dose activity, negative = less viability, actives largely listed as cytotoxic. 360,000 compounds, 1.6% hits;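 note: NT is the 2HG producing partner of a matched IDH1 knockdown line; 0% = DMSO-treated cells and -100% = media-only wells without cells; nearly all actives have a fitted effect of over 55% in size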
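Toxicity toward the 2HG-producing NT line was scored as %Activity, normalised to DMSO and no-cell wells, from CellTiter-Glo luminescence after 48 hours' treatment.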
KB-V1 MDR tox = kills drug-selected multidrug resistant KB-V1 cells; KB-V1 MDR cells viability, CellTiter-Glo, 72 h; Potency, µM (doses to about 46.1 µM), hits mostly cytotoxic; 400,000 compounds, 3.4% hits; AID 1347076; note: % is set by controls: 0 for no effect and ±100 for the full control effect; nearly all actives have a fitted effect of over 60% in size
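In this primary screen, KB-V1 cells overexpressing P-gp are incubated with library compounds (lowest to highest concentration) for 72 h at 37 degrees C before a luminescent ATP viability read.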
HT1080 IDH1KD tx = kills HT-1080 cells with IDH1 knockdown; HT-1080 IDH1 knockdown viability, ATP luminescence, 48 h; Potency, µM (highest dose often 46.1 µM), without a hit: top-dose activity, negative = toxicity, actives largely listed as cytotoxic; 360,000 compounds, 2% hits; AID 686971;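 note: 0% = DMSO wells and -100% = cell-free medium wells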
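In this qHTS, HT-1080 cells depleted of IDH1 are exposed for 48 h at 37 °C to compound titrations. Toxicity is scored from CellTiter-Glo luminescence, with DMSO as full viability and medium alone as none.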
Numbers without * were called inactive; i = inactive; ? = inconclusive; . = no result given; [ ] = remark or other dose. Calls come from the whole dose curve; as a rule, active = well fitted curve in the direction sought with a large enough effect; inconclusive = small, poorly fitted or top-dose-only effect, or another doubt; inactive = no such curve, though single readings can be large; an effect the other way counts as inactive or inconclusive. Potency is the fitted concentration of half-maximal effect.

SMILES | SW480 rerep | MCF10A rereplic | KB-3-1 cytotox | HT1080-NT tox | KB-V1 MDR tox | HT1080 IDH1KD tx
CC(C)Cc1ccc(S(=O)(=O)Nc2cccnc2)cc1 | 4.61µM* | 14.5% | i | ? | i | ?
CC(=O)C1=C(O)C(=O)OC1c1ccc(Cl)cc1 (configuration not stated) | 1.3% | 4.1% | i | 0.0% | i | 0.1%
CCCCOc1ccc(CONS(=O)(=O)c2ccc(NC(C)=O)cc2)cc1Cl | -1.1% | 20.6µM* | i | -5.9% | 14.6µM* | -5.9%
CN1CCN(c2ccc(NC(=O)c3ccc(-c4ccc(Cl)cc4)o3)cc2)CC1 | ? | 23.1µM* | ? | 5.8µM* | ? | 8.2µM*
Cc1ccc(NC(=O)c2cc(NC(=O)c3ccco3)ccc2N2CCCCC2)cc1 | -44.2% | 28.3% | i | -28.1% | i | ?
Cc1ccc2nc(-c3ccc(N)cc3)sc2c1 | 13.1% | 21.0% | ? | -14.2% | i | -3.1%
CCOc1cc(/C=C2\COc3ccccc3C2=O)cc(Br)c1OCC(=O)N(C)C | ? | ? | ? | 18.4µM* | ? | 13µM*
COc1ccc(Cl)cc1NC(=S)NCCc1c[nH]c2ccccc12 | ? | -2.1% | 20.6µM* | ? | ? | ?
Cc1cccc(C)c1NC(=O)CN | 18.4µM* | -8.3% | i | ? | ? | 10.4%
COc1ccc(-c2csc(C(O)c3ccc(F)c(F)c3)n2)cc1 (configuration not stated) | . | . | i | -17.5% | i | ?
Cc1ccc(Cl)cc1NC(=S)N1CCC(c2ccccc2)C1 (configuration not stated) | ? | -6.2% | ? | -9.2% | i | -7.6%
O=C(Nc1nc2ccccc2[nH]1)c1cc2ccccc2o1 | -10.1% | ? | i | ? | i | 7.31µM*
CCCCN(CC)C(=O)Cc1ccccc1OC | 0.9% | 14.0% | i | -4.0% | ? | -3.6%
CCCCCCCCNC(=O)c1cnsn1 | 0.517µM* | -1.4% | i | 22.3% | i | 24.0%
COc1cccc(CNCCc2c[nH]c3ccccc23)c1OCc1ccccc1 | ? | ? | ? | 20.6µM* | ? | 16.4µM*
COc1ccc(C2=NN(C3=NN=C(N)Cc4ncnn43)C(O)(C(F)(F)F)C2)cc1 (configuration not stated) | -4.9% | 0.581µM* | i | 22.7% | ? | 0.0%
COc1cccc(C(=O)Nc2ccc3c(c2)OCO3)c1OC | 0.6% | 1.4% | i | 20.6% | i | 10.5%
O=C(Cc1cccs1)NNC(=S)NCc1ccco1 | 2.9% | 3.4% | i | 20.6% | i | 11.4%
COc1ccc(OC2CCN(C(=O)Nc3ccc(C)cc3)CC2)cc1 | -5.9% | 15.4% | i | -1.5% | i | 3.3%
CCOCc1nnc(NC(=O)C2CC(=O)N(C3CCCC3)C2)s1 (configuration not stated) | -6.9% | -5.2% | i | 13.0% | i | 12.6%
COC(=O)/C(=C/c1cn(C(C)=O)c2ccccc12)[N+](=O)[O-] | -7.0% | 0.8% | i | -21.0% | i | -1.9%
CC(C)(C)CC(C)(C)NCC(O)COc1ccc2c(c1)CCC2 (configuration not stated) | ? | ? | 20.6µM* | 20.6µM* | ? | ?
COC(=O)C1=CN(C(C)C)C=C(C(=O)OC)C1c1cc2c(cc1Br)OCO2 | ? | 14.6µM* | i | -6.5% | i | ?
CCOC(=O)N1CCN(C(=O)c2ccc3c(=O)n(CCc4ccccc4)c(=S)[nH]c3c2)CC1 | -3.9% | ? | i | 1.0% | ? | -14.4%
CC(C)(C)c1ccc(CC(=O)N2CCC2(C)C(=O)Nc2cnc3ccccc3c2)cc1 (configuration not stated) | . | . | ? | ? | 16.4µM* | ?
SMILES | SW480 rerep | MCF10A rereplic | KB-3-1 cytotox | HT1080-NT tox | KB-V1 MDR tox | HT1080 IDH1KD tx
Cc1cccc2sc(NNC(=O)c3ccc(S(=O)(=O)N4CCc5ccccc5C4)cc3)nc12 | 4.11µM* | ? | 5.8µM* | ? | i | 16.4µM*
CCCNC(=O)c1noc2c1CCc1cc(OC)ccc1-2 | 0.5% | 4.9% | i | 4.9% | i | 1.6%
Cc1cc(Nc2ccccc2)n(-c2nc3ccccc3[nH]2)n1 | 14.2% | ? | ? | ? | ? | ?
O=C1c2ccccc2C(=O)C1(CO)c1ccc(OC(F)F)cc1 | -21.5% | 0.5% | i | -1.0% | i | -2.2%
CC(=O)Nc1ccc(S(=O)(=O)NCCC(=O)OC(C)C(=O)c2ccc(C)cc2)cc1 (configuration not stated) | -10.8% | 5.6% | i | 7.4% | i | -3.7%
CCOC(=O)N1CCN(C(=O)c2cn(C)c3ccc(S(=O)(=O)N4CCOCC4)cc3c2=O)CC1 | 22.2% | ? | i | 3.0% | i | 5.0%
O=C(NCC(=O)N1CCN(S(=O)(=O)c2ccc3c(c2)OCCO3)CC1)c1ccccc1F | -13.2% | -1.2% | i | -2.8% | i | -1.5%
CCOc1cc(/C=C2\N=C(SC(C)C(N)=O)N(c3ccc(OC(F)F)cc3)C2=O)ccc1O (configuration not stated) | 18.4µM* | 10.3µM* | i | ? | i | ?
O=C(c1ccc(Br)cc1)C(CN1CCOCC1)c1ccccc1 (configuration not stated) | ? | 18.4µM* | ? | 10.3µM* | ? | 7.31µM*
COC(=O)C1CCN(C(=O)c2ccc(SC)cc2OC)CC1 | -4.9% | -2.5% | i | 3.2% | i | 2.2%
CCCCn1c(N)c(N(CCC(C)C)C(=O)c2cccc(-n3cnnn3)c2)c(=O)[nH]c1=O | ? | -35.3% | i | 10.5% | i | 13.0%
Cc1ccc(Cl)cc1NC(=O)C(=O)N/N=C/c1ccc2c(c1)OCO2 | -0.7% | 4.6% | i | ? | i | 15.1%
NCCCN(Cc1ccc(Cl)cc1)c1ccc(Br)cn1 | . | . | . | ? | . | 11.2µM*
Cc1ccc(S(=O)(=O)N2CCCN(c3nc4cc(C)ccc4cc3C#N)CC2)cc1 | -3.0% | ? | i | 16.4% | ? | -3.4%
CCOC(=O)c1sc2c(c1C)C(c1cccs1)C1=C(CCCC1=O)N2 (configuration not stated) | ? | 9.2µM* | ? | -21.1% | i | ?
CCOC(=O)C1(CCCc2ccccc2)CCN(C(=O)CCN2CCCCC2=O)CC1 | 0.7% | 4.0% | i | 7.1% | i | -0.9%
